Results reported in the supplement of paper PMC13380429.

Test system: Vero E6 infected with SARS-CoV-2
Assay: inhibition of SARS-CoV-2 cytopathic effect; higher = more antiviral protection, active = above 15
Conditions: 48 h

Measured: inhibition of SARS-CoV-2 cytopathic effect

CCc1nc2c(C)nc(C)cc2n1-c1ccc(CCNC(=O)NS(=O)(=O)c2ccc(C)cc2)cc1 [grapiprant]
inactive: 1 nM -1.43% | 8.33 nM -2.32% | 100 nM -2.77% | 833.33 nM -5.47% | 10000 nM -1.61%

COc1cc(O)c(C(=O)c2ccccc2)cc1S(=O)(=O)O [sulisobenzone]
inactive: 1 nM 1.82% | 8.33 nM 1.76% | 100 nM -0.05% | 833.33 nM -2.93% | 10000 nM 1.98%

C=C1/C(=C\C=C2/CCC[C@]3(C)[C@@H]([C@H](C)/C=C/[C@@H](O)C4CC4)CC[C@@H]23)C[C@@H](O)C[C@@H]1O [calcipotriol]
inactive: 1 nM -0.16% | 8.33 nM 1.94% | 100 nM -0.66% | 833.33 nM 0.91% | 10000 nM 3.83%

COc1cc2ncnc(Nc3cccc(Cl)c3)c2cc1OC [tyrphostin-AG-1478]
inactive: 1 nM -0.71% | 8.33 nM -1% | 100 nM -7.3% | 833.33 nM -11.1%
active: 10000 nM 17.9%

N#Cc1cccc(-c2c[nH]c3ncnc(N4CCOCC4)c23)c1
inactive: 1 nM -1.16% | 8.33 nM -0.52% | 100 nM -2.71% | 833.33 nM -0.07% | 10000 nM -2.14%

Cc1cc(N)c2ccccc2[n+]1CCCCCCCCCC[n+]1c(C)cc(N)c2ccccc21 [dequalinium]
inactive: 1 nM 1.5% | 8.33 nM 2.58% | 100 nM -2.33% | 833.33 nM -2.88% | 10000 nM -3.48%

CC(COc1ccccc1)N(CCCl)Cc1ccccc1 (stereo not given) [phenoxybenzamine]
inactive: 1 nM 2.45% | 8.33 nM 2.51% | 100 nM 1.57% | 833.33 nM 0.91% | 10000 nM -0.17%

Clc1ccc(C(Cn2ccnc2)OCc2c(Cl)cccc2Cl)c(Cl)c1 (stereo not given) [isoconazole]
inactive: 1 nM 0.43% | 8.33 nM 0.08% | 100 nM 1.75% | 833.33 nM 1.3% | 10000 nM -2.37%

CCOC(=O)OC(C)OC1=C(C(=O)Nc2ccccn2)N(C)S(=O)(=O)c2ccccc21 (stereo not given) [ampiroxicam]
inactive: 1 nM 1.01% | 8.33 nM -0.58% | 100 nM 1.16% | 833.33 nM 2.1% | 10000 nM 2.74%

COc1ccc(CNC(=O)Nc2ncc([N+](=O)[O-])s2)cc1
inactive: 1 nM -1.91% | 8.33 nM 2.48% | 100 nM -0.26% | 833.33 nM -1.47% | 10000 nM 2.28%

CCCCCCCCCCCCc1ccc(S(=O)(=O)Nc2nncs2)cc1
inactive: 1 nM -0.85% | 8.33 nM 0.48% | 100 nM -0.22% | 833.33 nM -2.3% | 10000 nM -0.65%

COC(=O)[C@@H]1C[C@H](OC(C)=O)C(=O)[C@H]2[C@@]1(C)CC[C@H]1C(=O)O[C@H](c3ccoc3)C[C@]21C [salvinorin-A]
inactive: 1 nM -2.48% | 8.33 nM -1.89% | 100 nM -1.61% | 833.33 nM -0.35% | 10000 nM 0.69%

CCCCCCCCCCCCCCCCCCOP(=O)([O-])OC1CC[N+](C)(C)CC1 [perifosine]
inactive: 1 nM 0.3% | 8.33 nM -1.34% | 100 nM -0.76% | 833.33 nM -1.89% | 10000 nM -0.93%

c1ccc2nc(N3CCNCC3)ccc2c1 [quipazine]
inactive: 1 nM 2.16% | 8.33 nM -1.97% | 100 nM -0.43% | 833.33 nM 1.22% | 10000 nM -2.16%

CCNC(=O)NS(=O)(=O)c1sc(CC(C)C)cc1-c1ccc(Cn2c(-c3ccccc3)nc(OC)c2C=O)cc1
inactive: 1 nM -1.39% | 8.33 nM -0.39% | 100 nM 2.26% | 833.33 nM 1.08% | 10000 nM 0.67%

NC(=O)C1=CN([C@@H]2O[C@H](COP(=O)(O)OP(=O)(O)OC[C@H]3O[C@@H](n4cnc5c(N)ncnc54)[C@H](OP(=O)(O)O)[C@@H]3O)[C@@H](O)[C@H]2O)C=CC1
inactive: 1 nM 0.75% | 8.33 nM 3.17% | 100 nM 2.16% | 833.33 nM 0.8% | 10000 nM -1.27%

CC(=O)O[C@H]1C(=O)[C@@]2(C)[C@H]([C@H](OC(=O)c3ccccc3)[C@]3(O)C[C@H](OC(=O)[C@H](O)[C@@H](NC(=O)c4ccccc4)c4ccccc4)C(C)=C1C3(C)C)[C@]1(OC(C)=O)CO[C@@H]1C[C@@H]2O [paclitaxel]
inactive: 1 nM -2.42% | 8.33 nM -0.27% | 100 nM -2.39% | 833.33 nM -4.55% | 10000 nM -2.64%
